Experimental data reported in PubChem BioAssay (NCATS).
Results filed as inconclusive are left out. Activity calls are given as the source filed them. The call rests on the fitted dose curve; in most records, active means well fitted cell-killing curve with a large enough effect; inconclusive means small, poorly fitted or top-dose-only effect; inactive means flat fitted curve, though single readings scatter.

assay: Cell Viability - LYMP2-022 (AID 987); conditions: LYMP2-022 lymphoblastoid cell viability; series mostly up to 92.2 µM; viability change, negative = cytotoxic: at the top concentration;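 further: 0% = DMSO alone and full effect = tetraoctylammonium bromide at 92 µM; nearly all actives have a fitted effect of over 55% in size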
From the text: NIH Chemical Genomics Center [NCGC]
NIH Molecular Libraries Screening Centers Network [MLSCN]
National Institutes of Environmental Health Sciences [NIEHS]
National Toxicology Program [NTP]
We have developed a 1536-well cell-based assay for quantitative high throughput screening (qHTS) against a number of cell lines to determine in vitro cytotoxicity of small molecules. This particular assay uses a human lymphoblastoid cell line (LYMP2-022) purchased from Coriell Institute for Medical Research.
NCGC Assay Protocol Summary:
The CellTiter-Glo luminescent cell viability assay (Promega) is a homogeneous method to measure the number of viable cells in culture. The end point readout of this assay is based on quantitation of intracellular ATP, an indicator of metabolic activity, using the luciferase reaction. Luciferase catalyzes the oxidation of beetle Luciferin to oxyluciferin and light in the presence of ATP. The luminescent signal is proportional to amount of ATP present.
Using the CellTiter-Glo luminescent cell viability assay, the amount of cellular ATP was measured in the lymphoblastoid cell line with complete culture medium following compound treatment for 24 hours. The assay was performed in opaque white Kalypsys 1536-well plates. In the screen, tetraoctylammonium bromide was used as positive control. Library compounds were measured for their ability to cause acute toxicity in the cell line, as reflected by a decrease in intracellular ATP levels, in a concentration-dependent manner. […] AC50 values were determined from concentration-response data modeled with the standard Hill equation.
qHTS protocol for CellTiter Glo lymphoblastoid cellular assay
[Step] [Parameter] [Value] [Description]
1. Reagent; 5 uL; 2500 lymphoblastoid cells/well
2. Time; 5 hr; 37 C incubation
4. Controls; 23 nL; Tetraoctylammonium bromide 6.4pM to 92 uM
5. Time; 24 hr; 37 C incubation
6. Reagent; 5 uL; CellTiter Glo reagent
7. Time; 30 min; Room Temperature
8. Detection; Luminescence; Viewlux plate reader
Keywords: cell viability, cytotoxicity, lymphoblastoid cell line, luminescence, NTPHTS, NTPHTS_NCGC, NIEHS, DSSTox, MLSMR, MLSCN, NIH Roadmap, qHTS, NCGC

Row | Structure (SMILES) | viability change, negative = cytotoxic
1 | CC(=O)c1cccc([N+](=O)[O-])c1 | -3.33% (inactive)
2 | ClC/C=C/CCl | -29% (inactive)
3 | CCOCC(=O)O | 1.16% (inactive)
4 | CCCCCCC=O | -1.54% (inactive)
5 | Cc1ccccc1C#N | -4.31% (inactive)
6 | N#Cc1ccccc1 | -0.74% (inactive)
7 | C[C@@H]1O[C@@H](O[C@@H]2[C@@H](O)[C@H](OCCc3ccc(O)c(O)c3)O[C@H](CO[C@@H]3O[C@H](CO)[C@@H](O)[C@H](O)[C@H]3O)[C@H]2OC(=O)/C=C/c2ccc(O)c(O)c2)[C@H](O)[C@H](O)[C@H]1O | -18.2% (inactive)
8 | O=C(O)CCSSCCC(=O)O | 9.17% (inactive)
9 | Cc1cc(C(=O)O)ccc1[N+](=O)[O-] | -19.3% (inactive)
10 | ON=C1CCCCC1 | -3.88% (inactive)
11 | c1ccc2c(c1)Oc1ccccc1S2 | 1.49% (inactive)
12 | CC(C)(C)OCC1CO1 (stereo not given) | -7.65% (inactive)
13 | Cc1nc2ccc(Cl)cc2[nH]1 | -9.19% (inactive)
14 | C1CCC2OC2C1 (stereo not given) | -15.6% (inactive)
15 | CC(C)Cc1nccs1 | -0.463% (inactive)
16 | CC(C)=CCC/C(C)=C/C=O | -6.68% (inactive)
17 | CCCCC(CC)CO (stereo not given) | 8.03% (inactive)
18 | CO[Si](CCCNCCC[Si](OC)(OC)OC)(OC)OC | 4.52% (inactive)
19 | Clc1cc(Cl)cc(Cl)c1 | 3.37% (inactive)
20 | CSc1ccc(C=O)cc1 | -13.8% (inactive)

Row | Structure (SMILES) | viability change, negative = cytotoxic
21 | O=C(O)CNC(=O)c1ccc(CO)o1 | -0.162% (inactive)
22 | Cc1ccc(C)c([N+](=O)[O-])c1 | -11.5% (inactive)
23 | Nc1cc([N+](=O)[O-])ccc1C(=O)O | -1.74% (inactive)
24 | Cc1ccc(C(=O)O)cc1 | 0.48% (inactive)
25 | CCOC(=O)C(C)C(C)=O (stereo not given) | -7.96% (inactive)
26 | O=C1C=CCCC1 | -63.2% (inactive)
27 | O=C(O)c1cccc(Cl)c1Cl | -8.59% (inactive)
28 | c1ccc2n[nH]nc2c1 | -3.28% (inactive)
29 | CCCCC(C=O)CC (stereo not given) | 0.876% (inactive)
30 | c1ccsc1 | 1.88% (inactive)
31 | Cc1ccco1 | 14.1% (inactive)
32 | CC(C=O)Cc1ccc(C(C)(C)C)cc1 (stereo not given) | 1.98% (inactive)
33 | CCOc1ccc(NC(C)=O)cc1N | -14% (inactive)
34 | NC(=O)/N=N/C(N)=O | -24.6% (inactive)
35 | CC/C(C)=N/O | -5.43% (inactive)
36 | O=C(O)c1ccc(C(=O)O)cc1 | -8.11% (inactive)
37 | [O-]/[N+](=N\O)c1ccccc1 | -14.9% (inactive)
38 | Cc1cccc2cccnc12 | 3.37% (inactive)
39 | CC(O)COC(C)(C)C (stereo not given) | 14.6% (inactive)
40 | CCCC(Cl)CCCC(Cl)CCC(Cl)CCC(Cl)CCC(Cl)CCCC(Cl)CCC (stereo not given) | -15.7% (inactive)
